The values below come from publication PMC7862700, “An all-to-all approach to the identification of sequence-specific readers for epigenetic DNA modifications on cytosine”.

Holding throughout (assay): DAPPL (digital affinity profiling via proximity ligation, sequencing); 10 mM Tris-HCl pH 7.5, 50 mM NaCl, 1 mM DTT, 4% glycerol, room temperature, 30 min; GST-TFs on glutathione beads, 16-mer random dsDNA library, 0.1% formaldehyde crosslink after washing; high values mean tight binding
The target in one assay is T1, FLI1 (Homo sapiens, UniProt Q01543 1-452).
T1 sequence: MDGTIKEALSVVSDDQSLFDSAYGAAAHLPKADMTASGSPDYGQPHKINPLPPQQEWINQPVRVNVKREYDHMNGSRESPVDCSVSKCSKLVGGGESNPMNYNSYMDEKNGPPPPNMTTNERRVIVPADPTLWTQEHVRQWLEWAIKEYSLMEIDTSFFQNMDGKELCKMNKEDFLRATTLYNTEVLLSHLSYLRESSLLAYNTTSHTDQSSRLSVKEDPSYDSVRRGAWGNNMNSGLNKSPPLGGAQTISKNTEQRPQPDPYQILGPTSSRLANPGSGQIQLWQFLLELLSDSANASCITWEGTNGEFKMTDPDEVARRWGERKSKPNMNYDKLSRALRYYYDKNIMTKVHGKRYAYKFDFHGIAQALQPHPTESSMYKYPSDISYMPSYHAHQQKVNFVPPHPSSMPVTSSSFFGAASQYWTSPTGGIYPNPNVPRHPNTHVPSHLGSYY
Particulars: protein: recombinant; tags: N-terminal GST; dsDNA, one strand shown. The essentials:
(§1)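 Pools were built from human transcription factors expressed in yeast as GST fusions, captured on glutathione beads and DNA-barcoded, along with a tag-only sample. Incubation with 200 nmole of a 16-mer random double-stranded DNA library lasted 30 min at room temperature in Tris/NaCl/DTT/glycerol buffer, and was followed by washing, 0.1% formaldehyde crosslinking, proximity ligation, PCR amplification and Illumina NextSeq500 sequencing. Binding signal is the quotient of each hexamer's read frequency for a factor and its frequency for the tag-only sample.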

In the next assay the target is T2, ELK1 (Homo sapiens, UniProt P19419 1-428).
T2 sequence: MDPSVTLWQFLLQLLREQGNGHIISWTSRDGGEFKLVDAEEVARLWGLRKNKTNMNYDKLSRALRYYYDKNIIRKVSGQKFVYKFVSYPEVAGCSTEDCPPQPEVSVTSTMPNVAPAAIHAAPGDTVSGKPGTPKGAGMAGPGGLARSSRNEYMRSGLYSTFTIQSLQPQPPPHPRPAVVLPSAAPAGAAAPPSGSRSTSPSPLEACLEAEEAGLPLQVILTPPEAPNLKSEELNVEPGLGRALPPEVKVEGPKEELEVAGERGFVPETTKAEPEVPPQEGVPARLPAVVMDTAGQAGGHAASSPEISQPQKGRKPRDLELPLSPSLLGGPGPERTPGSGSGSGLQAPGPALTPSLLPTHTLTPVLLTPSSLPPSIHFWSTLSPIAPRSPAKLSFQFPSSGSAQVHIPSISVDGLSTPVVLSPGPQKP
As to conditions: protein: recombinant; tags: N-terminal GST; dsDNA, one strand shown. The essentials: as §1

In the next assay the target is T3, GABPA (Homo sapiens, UniProt Q06546 1-454).
T3 sequence: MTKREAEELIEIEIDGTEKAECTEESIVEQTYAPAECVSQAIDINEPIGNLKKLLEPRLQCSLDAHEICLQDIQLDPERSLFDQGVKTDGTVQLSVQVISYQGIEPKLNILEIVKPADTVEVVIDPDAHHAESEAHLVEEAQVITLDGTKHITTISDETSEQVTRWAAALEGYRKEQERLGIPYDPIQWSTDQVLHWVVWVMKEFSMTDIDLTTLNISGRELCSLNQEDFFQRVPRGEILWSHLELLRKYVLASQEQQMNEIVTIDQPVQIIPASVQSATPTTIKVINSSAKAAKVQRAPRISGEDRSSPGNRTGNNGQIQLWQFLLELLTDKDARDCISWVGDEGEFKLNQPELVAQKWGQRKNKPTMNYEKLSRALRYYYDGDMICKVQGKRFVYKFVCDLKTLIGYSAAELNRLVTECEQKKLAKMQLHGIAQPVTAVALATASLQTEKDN
Particulars: protein: recombinant; tags: N-terminal GST; dsDNA, one strand shown. The essentials: as §1

In the next assay the target is T4, ERG (Homo sapiens, UniProt P11308 1-479).
T4 sequence: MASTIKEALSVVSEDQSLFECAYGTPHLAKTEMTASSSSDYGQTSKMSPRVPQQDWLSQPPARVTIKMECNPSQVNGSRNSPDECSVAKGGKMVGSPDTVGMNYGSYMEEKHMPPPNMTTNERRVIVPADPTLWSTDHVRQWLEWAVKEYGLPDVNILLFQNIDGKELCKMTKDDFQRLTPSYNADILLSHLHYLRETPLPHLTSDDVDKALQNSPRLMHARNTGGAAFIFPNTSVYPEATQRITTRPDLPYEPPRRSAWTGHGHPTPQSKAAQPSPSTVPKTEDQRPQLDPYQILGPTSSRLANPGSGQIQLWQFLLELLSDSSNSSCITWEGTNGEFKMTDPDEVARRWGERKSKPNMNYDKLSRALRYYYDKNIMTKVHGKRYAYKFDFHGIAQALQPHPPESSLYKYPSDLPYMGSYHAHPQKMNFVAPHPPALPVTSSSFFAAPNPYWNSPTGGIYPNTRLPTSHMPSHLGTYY
Particulars: protein: recombinant; tags: N-terminal GST; dsDNA, one strand shown. The essentials:
as §1

The target of a further assay is ELF1 (Homo sapiens, UniProt P32519 1-619). As to conditions: protein: recombinant; tags: N-terminal GST; dsDNA, one strand shown. In short, it runs like this:
as §1

A further assay concerns the target T5, EHF (Homo sapiens, UniProt Q9NZC4 1-300).
T5 sequence: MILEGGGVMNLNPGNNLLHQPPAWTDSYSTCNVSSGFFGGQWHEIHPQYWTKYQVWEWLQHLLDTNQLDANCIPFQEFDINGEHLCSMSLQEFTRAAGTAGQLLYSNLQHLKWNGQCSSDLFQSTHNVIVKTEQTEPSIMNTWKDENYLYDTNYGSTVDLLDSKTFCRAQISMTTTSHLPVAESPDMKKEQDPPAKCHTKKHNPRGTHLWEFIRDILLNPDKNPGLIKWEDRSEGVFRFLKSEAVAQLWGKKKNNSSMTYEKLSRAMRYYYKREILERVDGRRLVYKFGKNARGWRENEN
As to conditions: protein: recombinant; tags: N-terminal GST; dsDNA, one strand shown. The essentials:
as §1

For a further assay, the target named is SPI1 (Homo sapiens, UniProt P17947 1-270). As to conditions: protein: recombinant; tags: N-terminal GST; dsDNA, one strand shown. The essentials:
as §1

Another assay addresses SPIB (Homo sapiens, UniProt Q01892 1-262). Particulars: protein: recombinant; tags: N-terminal GST; dsDNA, one strand shown. In short, it runs like this:
as §1

The next assay addresses T6, ELK3 (Homo sapiens, UniProt P41970 1-407).
T6 sequence: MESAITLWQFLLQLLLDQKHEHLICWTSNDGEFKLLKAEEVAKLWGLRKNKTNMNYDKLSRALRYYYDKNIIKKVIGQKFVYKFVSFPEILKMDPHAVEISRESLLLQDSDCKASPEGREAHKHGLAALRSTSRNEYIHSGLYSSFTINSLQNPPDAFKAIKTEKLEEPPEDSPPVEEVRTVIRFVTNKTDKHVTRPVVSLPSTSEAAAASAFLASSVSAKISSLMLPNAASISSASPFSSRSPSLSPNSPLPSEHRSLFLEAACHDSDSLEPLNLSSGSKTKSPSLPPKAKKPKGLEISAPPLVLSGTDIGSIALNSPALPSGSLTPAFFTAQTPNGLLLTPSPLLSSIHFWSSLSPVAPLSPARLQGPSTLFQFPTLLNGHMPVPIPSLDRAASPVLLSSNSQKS
Particulars: protein: recombinant; tags: N-terminal GST; dsDNA, one strand shown. In short, it runs like this:
as §1

For another assay, the target named is T7, FEV (Homo sapiens, UniProt Q99581 1-238).
T7 sequence: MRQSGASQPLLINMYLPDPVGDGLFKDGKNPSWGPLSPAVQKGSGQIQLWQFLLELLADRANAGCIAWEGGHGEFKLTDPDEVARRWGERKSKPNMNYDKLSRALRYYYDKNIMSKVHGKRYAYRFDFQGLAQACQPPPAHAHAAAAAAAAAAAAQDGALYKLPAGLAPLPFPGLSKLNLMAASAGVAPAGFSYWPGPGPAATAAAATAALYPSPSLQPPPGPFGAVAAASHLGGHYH
Particulars: protein: recombinant; tags: N-terminal GST; dsDNA, one strand shown. The essentials: as §1

The next assay deals with ETV5 (Homo sapiens, UniProt P41161 1-510). Particulars: protein: recombinant; tags: N-terminal GST; dsDNA, one strand shown. In short, it runs like this: as §1
The target of the next assay is HSF1 (Homo sapiens, UniProt Q00613 1-529). As to conditions: protein: recombinant; tags: N-terminal GST; chain copies: 3; dsDNA, one strand shown. The essentials:
as §1

A further assay has as its target T8, SPIC (Homo sapiens, UniProt Q8N5J4 1-248).
T8 sequence: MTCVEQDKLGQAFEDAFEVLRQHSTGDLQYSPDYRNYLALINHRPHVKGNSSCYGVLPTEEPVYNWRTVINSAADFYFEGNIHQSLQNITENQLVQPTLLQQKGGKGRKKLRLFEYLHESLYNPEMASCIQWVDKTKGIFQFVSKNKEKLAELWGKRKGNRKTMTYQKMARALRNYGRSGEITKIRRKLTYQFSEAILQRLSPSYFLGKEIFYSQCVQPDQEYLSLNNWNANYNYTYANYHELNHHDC
Particulars: protein: recombinant; tags: N-terminal GST; dsDNA, one strand shown. In short, it runs like this:
as §1

The target in another assay is ELF4 (Homo sapiens, UniProt Q99607 1-663). Particulars: protein: recombinant; tags: N-terminal GST; dsDNA, one strand shown. The essentials: as §1
A further assay deals with T9, ELK4 (Homo sapiens, UniProt P28324-2 1-405).
T9 sequence: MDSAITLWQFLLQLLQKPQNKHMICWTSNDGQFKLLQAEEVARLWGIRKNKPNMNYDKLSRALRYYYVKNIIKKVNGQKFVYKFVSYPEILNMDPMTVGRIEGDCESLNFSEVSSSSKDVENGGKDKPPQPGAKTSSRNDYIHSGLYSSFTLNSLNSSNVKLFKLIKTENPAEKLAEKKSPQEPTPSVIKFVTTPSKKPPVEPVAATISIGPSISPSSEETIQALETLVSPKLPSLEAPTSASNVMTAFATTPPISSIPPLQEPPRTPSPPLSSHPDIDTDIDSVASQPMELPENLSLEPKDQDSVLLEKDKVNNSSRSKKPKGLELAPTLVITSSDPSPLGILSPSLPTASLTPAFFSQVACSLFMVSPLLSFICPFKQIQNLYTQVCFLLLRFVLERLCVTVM
As to conditions: protein: recombinant; tags: N-terminal GST; dsDNA, one strand shown. The essentials: as §1

In the next assay the target is T10, ETV2 (Homo sapiens, UniProt O00321 1-342).
T10 sequence: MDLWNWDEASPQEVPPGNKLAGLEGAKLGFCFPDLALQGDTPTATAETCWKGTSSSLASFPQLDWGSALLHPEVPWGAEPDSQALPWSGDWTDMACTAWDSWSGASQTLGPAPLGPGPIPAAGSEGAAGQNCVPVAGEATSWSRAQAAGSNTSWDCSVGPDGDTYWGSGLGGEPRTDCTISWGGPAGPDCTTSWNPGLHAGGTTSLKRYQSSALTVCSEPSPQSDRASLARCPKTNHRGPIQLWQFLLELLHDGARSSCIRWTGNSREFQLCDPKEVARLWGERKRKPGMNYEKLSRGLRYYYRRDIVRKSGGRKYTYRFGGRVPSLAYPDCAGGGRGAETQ
Particulars: protein: recombinant; tags: N-terminal GST; dsDNA, one strand shown. In short, it runs like this:
as §1

For the next assay, the target named is T11, ELF3 (Homo sapiens, UniProt P78545 1-371).
T11 sequence: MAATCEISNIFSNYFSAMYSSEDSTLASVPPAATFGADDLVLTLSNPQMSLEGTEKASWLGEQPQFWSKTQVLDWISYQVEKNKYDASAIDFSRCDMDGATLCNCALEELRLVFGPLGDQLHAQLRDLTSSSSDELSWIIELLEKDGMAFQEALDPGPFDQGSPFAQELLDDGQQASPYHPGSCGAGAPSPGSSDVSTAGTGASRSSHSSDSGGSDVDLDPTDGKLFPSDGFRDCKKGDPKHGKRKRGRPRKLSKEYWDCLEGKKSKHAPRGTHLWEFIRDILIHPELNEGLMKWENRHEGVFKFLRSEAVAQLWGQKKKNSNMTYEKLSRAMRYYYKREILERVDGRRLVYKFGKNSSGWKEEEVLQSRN
Particulars: protein: recombinant; tags: N-terminal GST; dsDNA, one strand shown. In short, it runs like this:
as §1

For another assay, the target named is CRX (Homo sapiens, UniProt O43186 1-299). As to conditions: protein: recombinant; tags: N-terminal GST; dsDNA, one strand shown. The essentials: as §1
The target in a further assay is ETV1 (Homo sapiens, UniProt P50549 1-477). As to conditions: protein: recombinant; tags: N-terminal GST; dsDNA, one strand shown. In short, it runs like this:
as §1

ELF4, sequence (Q99607 whole entry): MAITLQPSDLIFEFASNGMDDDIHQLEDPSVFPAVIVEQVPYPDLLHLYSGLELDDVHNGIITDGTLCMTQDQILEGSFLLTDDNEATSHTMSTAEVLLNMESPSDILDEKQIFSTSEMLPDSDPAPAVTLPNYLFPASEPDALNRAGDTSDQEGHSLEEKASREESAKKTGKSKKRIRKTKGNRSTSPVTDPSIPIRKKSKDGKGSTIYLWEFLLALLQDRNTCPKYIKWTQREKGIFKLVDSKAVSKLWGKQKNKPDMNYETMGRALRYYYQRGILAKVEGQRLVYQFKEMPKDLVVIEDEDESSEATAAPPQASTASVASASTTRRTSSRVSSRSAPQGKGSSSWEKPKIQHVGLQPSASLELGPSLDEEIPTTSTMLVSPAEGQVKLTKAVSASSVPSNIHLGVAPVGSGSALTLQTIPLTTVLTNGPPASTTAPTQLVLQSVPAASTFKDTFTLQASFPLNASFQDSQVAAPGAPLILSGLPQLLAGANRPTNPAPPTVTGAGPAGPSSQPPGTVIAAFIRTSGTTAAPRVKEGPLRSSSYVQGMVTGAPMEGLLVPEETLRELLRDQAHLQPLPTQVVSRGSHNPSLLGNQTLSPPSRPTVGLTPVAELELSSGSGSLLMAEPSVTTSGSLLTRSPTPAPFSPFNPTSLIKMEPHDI
HSF1, sequence (Q00613 whole entry): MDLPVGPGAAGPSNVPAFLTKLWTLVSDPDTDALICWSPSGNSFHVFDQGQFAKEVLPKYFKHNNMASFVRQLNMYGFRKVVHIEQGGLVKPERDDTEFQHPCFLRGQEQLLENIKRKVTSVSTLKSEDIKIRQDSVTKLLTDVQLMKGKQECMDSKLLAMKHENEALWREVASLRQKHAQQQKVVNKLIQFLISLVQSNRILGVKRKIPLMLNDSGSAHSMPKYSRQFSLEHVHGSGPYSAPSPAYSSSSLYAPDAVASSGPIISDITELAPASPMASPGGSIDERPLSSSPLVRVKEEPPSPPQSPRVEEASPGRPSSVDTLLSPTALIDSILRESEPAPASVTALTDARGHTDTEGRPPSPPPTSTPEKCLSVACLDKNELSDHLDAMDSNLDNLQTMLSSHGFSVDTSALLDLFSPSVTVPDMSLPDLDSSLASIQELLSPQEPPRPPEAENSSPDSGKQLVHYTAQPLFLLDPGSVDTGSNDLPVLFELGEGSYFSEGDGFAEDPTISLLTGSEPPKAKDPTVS
ETV1, sequence (P50549 whole entry): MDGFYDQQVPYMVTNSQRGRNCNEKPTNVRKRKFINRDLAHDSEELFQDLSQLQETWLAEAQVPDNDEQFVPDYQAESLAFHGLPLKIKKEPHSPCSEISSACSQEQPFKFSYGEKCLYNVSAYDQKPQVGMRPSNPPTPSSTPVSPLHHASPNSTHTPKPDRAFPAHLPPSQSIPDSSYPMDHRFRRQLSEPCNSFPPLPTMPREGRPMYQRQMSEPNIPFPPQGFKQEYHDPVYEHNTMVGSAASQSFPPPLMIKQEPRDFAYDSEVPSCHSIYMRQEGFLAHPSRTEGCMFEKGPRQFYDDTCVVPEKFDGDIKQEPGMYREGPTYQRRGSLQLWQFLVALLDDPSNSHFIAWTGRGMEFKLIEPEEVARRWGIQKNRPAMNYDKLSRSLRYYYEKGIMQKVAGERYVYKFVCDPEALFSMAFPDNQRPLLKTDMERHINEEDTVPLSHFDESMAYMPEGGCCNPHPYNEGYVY
SPIB, sequence (Q01892 whole entry): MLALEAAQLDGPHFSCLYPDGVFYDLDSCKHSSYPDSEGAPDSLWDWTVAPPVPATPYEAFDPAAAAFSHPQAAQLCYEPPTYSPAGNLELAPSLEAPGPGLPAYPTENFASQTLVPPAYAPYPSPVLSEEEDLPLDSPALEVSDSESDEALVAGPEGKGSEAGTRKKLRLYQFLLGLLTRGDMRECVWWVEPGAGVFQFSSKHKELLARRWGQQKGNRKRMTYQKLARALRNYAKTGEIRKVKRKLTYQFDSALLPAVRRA
CRX, sequence (O43186 whole entry): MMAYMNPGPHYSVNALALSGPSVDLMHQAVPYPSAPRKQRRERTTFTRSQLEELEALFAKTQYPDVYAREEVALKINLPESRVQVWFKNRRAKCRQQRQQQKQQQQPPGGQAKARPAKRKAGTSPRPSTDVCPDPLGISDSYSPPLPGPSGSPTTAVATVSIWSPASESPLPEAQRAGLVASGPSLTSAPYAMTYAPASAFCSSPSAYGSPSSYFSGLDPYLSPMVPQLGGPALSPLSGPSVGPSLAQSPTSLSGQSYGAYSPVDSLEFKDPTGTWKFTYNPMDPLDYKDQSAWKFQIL
ELF1, sequence (P32519 whole entry): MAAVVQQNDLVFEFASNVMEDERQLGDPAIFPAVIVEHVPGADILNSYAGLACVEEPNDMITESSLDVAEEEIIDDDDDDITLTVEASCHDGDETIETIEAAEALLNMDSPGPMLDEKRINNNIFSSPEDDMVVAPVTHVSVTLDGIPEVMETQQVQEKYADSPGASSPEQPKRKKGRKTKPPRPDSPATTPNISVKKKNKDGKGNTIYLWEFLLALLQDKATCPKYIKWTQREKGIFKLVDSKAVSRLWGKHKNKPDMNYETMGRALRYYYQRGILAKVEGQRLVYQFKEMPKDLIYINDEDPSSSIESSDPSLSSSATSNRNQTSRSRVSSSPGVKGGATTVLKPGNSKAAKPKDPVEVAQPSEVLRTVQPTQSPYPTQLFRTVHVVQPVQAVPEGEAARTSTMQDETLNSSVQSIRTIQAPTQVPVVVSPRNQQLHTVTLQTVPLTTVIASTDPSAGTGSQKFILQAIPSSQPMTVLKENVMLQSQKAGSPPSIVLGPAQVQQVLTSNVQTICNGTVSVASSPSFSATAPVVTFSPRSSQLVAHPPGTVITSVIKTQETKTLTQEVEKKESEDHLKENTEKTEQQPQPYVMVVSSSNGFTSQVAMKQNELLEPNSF
ETV5, sequence (P41161 whole entry): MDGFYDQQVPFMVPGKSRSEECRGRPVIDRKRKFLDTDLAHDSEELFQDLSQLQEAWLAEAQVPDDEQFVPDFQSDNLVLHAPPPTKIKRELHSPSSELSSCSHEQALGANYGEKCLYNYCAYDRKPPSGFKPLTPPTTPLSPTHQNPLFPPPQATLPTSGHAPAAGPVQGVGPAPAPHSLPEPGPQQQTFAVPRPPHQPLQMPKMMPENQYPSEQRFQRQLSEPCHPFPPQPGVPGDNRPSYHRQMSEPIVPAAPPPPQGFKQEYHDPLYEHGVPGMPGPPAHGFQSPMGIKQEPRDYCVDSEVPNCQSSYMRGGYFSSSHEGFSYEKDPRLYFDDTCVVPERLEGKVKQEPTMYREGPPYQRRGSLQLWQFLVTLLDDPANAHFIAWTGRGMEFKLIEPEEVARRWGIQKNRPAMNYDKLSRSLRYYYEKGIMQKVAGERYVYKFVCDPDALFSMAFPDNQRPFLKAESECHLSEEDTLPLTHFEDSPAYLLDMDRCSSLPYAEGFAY

Take CTTGCA: the binding signal with FLI1 was 1.33 fold enrichment (6-mer frequency, TF over GST control); in the assay with ELK1, 1.44 fold enrichment (6-mer frequency, TF over GST control); with GABPA, 1.31 fold enrichment (6-mer frequency, TF over GST control); in the assay with ERG it was 1.27 fold enrichment (6-mer frequency, TF over GST control); in the assay with ELF1, 1.4 fold enrichment (6-mer frequency, TF over GST control); with EHF, 1.33 fold enrichment (6-mer frequency, TF over GST control). In addition, the binding signal with SPI1 is 1.25 fold enrichment (6-mer frequency, TF over GST control); in the assay with SPIB, 1.26 fold enrichment (6-mer frequency, TF over GST control); in the assay with ELK3 it was 1.34 fold enrichment (6-mer frequency, TF over GST control); in the assay with FEV, 1.3 fold enrichment (6-mer frequency, TF over GST control); with ETV5, 1.31 fold enrichment (6-mer frequency, TF over GST control); with HSF1, 1.12 fold enrichment (6-mer frequency, TF over GST control). Also, the binding signal with SPIC was 1.28 fold enrichment (6-mer frequency, TF over GST control); in the assay with ELF4, 1.41 fold enrichment (6-mer frequency, TF over GST control); with ELK4 it was 1.4 fold enrichment (6-mer frequency, TF over GST control); in the assay with ETV2 it was 1.45 fold enrichment (6-mer frequency, TF over GST control); with ELF3 it was 1.3 fold enrichment (6-mer frequency, TF over GST control); in the assay with CRX, 1.15 fold enrichment (6-mer frequency, TF over GST control). The binding signal in the assay with ETV1 was 1.41 fold enrichment (6-mer frequency, TF over GST control).
